In PubChem BioAssay (Tox21) one finds Potency data, which are given here for 40 compounds.

Calls of active or inactive are those of the source. Where a call stands in place of a potency, no number is given. Calls come from the whole dose curve.

The test can be described thus: G protein-coupled receptor (GPCR) small molecule agonists, calcium flux assay: HEK293 wild type cell line counter screen (AID 1920065). To be noted: HEK293 WT calcium flux, fluorescence, agonist mode; series mostly up to 57.6 µM. The method in brief: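 Counter-screen of the Tox21 10K library for non-specific calcium release: dye-loaded cells received compounds in DMSO and were monitored by kinetic fluorescence (480/540 nm, 3 min). Fifteen concentrations, run in triplicate.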
Regarding `CCCCCCCCCCCC[N+](C)(C)C`, the Potency entry is “inactive”.

For `O=C1CCCCCCCCCCC1`, the Potency entry was “inactive”. As for `CC(=O)[C@H]1CC[C@H]2[C@@H]3CC=C4C[C@@H](O)CC[C@]4(C)[C@H]3CC[C@]12C`, the Potency entry was “inactive”.

Take `O=C1O[C@H](CO)[C@@H](O)[C@H](O)[C@H]1O`: the Potency entry is “inactive”. For `Brc1nc2ccccc2s1`, the Potency entry is “inactive”. Take `Oc1ccc2ccccc2c1N=Nc1ccccc1`: the Potency entry was “inactive”. For `Nc1cc([N+](=O)[O-])ccc1C(=O)O`, the Potency entry is “inactive”. In the case of `CCCCCCCCCCCCCC[N+](C)(C)Cc1ccccc1`, the Potency entry is “inactive”. Consider `CCCCCCCCOc1ccc(C(=O)c2ccccc2)c(O)c1`, for which the Potency entry is “inactive”. Take `Clc1ccc(Cl)c(Cl)c1Cl`: the Potency result was “inactive”. With `COc1ccc(C(Cl)=C(c2ccc(OC)cc2)c2ccc(OC)cc2)cc1`, the Potency entry is “inactive”. Turning to `CCCCC1(COC(=O)CCC(=O)O)C(=O)N(c2ccccc2)N(c2ccccc2)C1=O`, the Potency entry was “inactive”. Take `CN(C)CCCN`: the Potency result was “inactive”.

Turning to `C=C(C)C(=O)O[C@H]1C[C@@H]2CC[C@@]1(C)C2(C)C`, the Potency entry is “inactive”.

On to `C=CCOC(=O)c1ccccc1C(=O)OCC=C`, for which the Potency entry was “inactive”.

On to `CC(=O)c1ccc(S(=O)(=O)NC(=O)NC2CCCCC2)cc1`, for which the Potency result is “inactive”.

As to `CCC(O)OC(O)CC` (stereo not given), the Potency result is “inactive”. Take `COCCOC(=O)c1ccccc1C(=O)OCCOC`: the Potency entry is “inactive”. `CC(C)CC(=O)CC(C)CC(C)C` (stereo not given): the Potency entry was “inactive”. With `O=c1n(CC2CO2)c(=O)n(CC2CO2)c(=O)n1CC1CO1` (stereo not given), the Potency result was “inactive”. Regarding `O=C(/C=C/C=C/c1ccc2c(c1)OCO2)N1CCCCC1`, the Potency entry was “inactive”. As for `Cc1cc(Cc2ccc(N)c(C)c2)ccc1N`, the Potency entry is “inactive”. With `CCC[C@H](N[C@@H](C)C(=O)N1[C@H](C(=O)O)C[C@@H]2CCCC[C@@H]21)C(=O)OCC`, the Potency entry was “inactive”. Consider `c1ccc2c(c1)Cc1ccccc1-2`, for which the Potency result was “inactive”. Then `CCCOC(=O)NCCCN(C)C`, with “inactive”; and `CCCCOC(=O)CC(CC(=O)OCCCC)(OC(C)=O)C(=O)OCCCC`, with “inactive”. Consider `C=CC[N+](C)(C)CC=C`, for which the Potency result was “inactive”.

`CC(O)COCC(C)O` (stereo not given): the Potency result is “inactive”. In the case of `CCCCC/C=C\C/C=C\CCCCCCCC(=O)OC`, the Potency entry is “inactive”. On to `Nc1ncnc2nc[nH]c12`, for which the Potency result was “inactive”. In the case of `Cc1ccc(N)c(S(=O)(=O)O)c1`, the Potency entry was “inactive”. On to `NCCOCCO`, for which the Potency result is “inactive”. Take `CC(=O)Oc1ccc(C)cc1`: the Potency result is “inactive”. With `O=S1(=O)CCCO1`, the Potency result was “inactive”. In the case of `C=C(C)C(=O)OCC(CC)(COC(=O)C(=C)C)COC(=O)C(=C)C`, the Potency entry is “inactive”. Consider `O=[N+]([O-])c1cccc(Cl)c1`, for which the Potency entry is “inactive”. Consider `CCOCC(=O)O`, for which the Potency entry was “inactive”. Then `C=CCc1ccc(OC)c(OC)c1`, with “inactive”. In the case of `Clc1ccccn1`, the Potency entry was “inactive”. `Cc1cccc([N+](=O)[O-])c1C`: the Potency entry is “inactive”.
